# Screening data: PubChem, National Center for Advancing Translational Sciences (NCATS)
# BAZ2B inh: qHTS Assay for Inhibitors of BAZ2B. Bromodomain adjacent to zinc finger domain protein 2B (Homo sapiens), Q9UIF8. AlphaScreen BAZ2B-H3K14Ac peptide displacement. Potency, µM (highest dose often 114 µM), for inactives: top-dose activity change, negative = inhibition, hits mostly inhibitors. actives 4.4% (n = 360,000); note: % is set by controls: 0 for no effect and ±100 for the full control effect; nearly all actives have a fitted effect of over 60% in size
#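 AlphaScreen luminescence quantifies BAZ2B engagement of H3K14Ac peptide; the protein and biotinylated peptide are both at 50 nM final, buffer PBS pH 7.4 with 0.01% Tween-20, all steps at room temperature.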
# JMJD2A Tudor inh: qHTS Assay for Inhibitors of JMJD2A-Tudor Domain; Potency, µM (titrated, usually from 114 µM), for the others: at the highest dose activity change, negative = inhibition, hits mostly inhibitors; actives 4.4% (n = 390,000); AlphaScreen JMJD2A-Tudor / H3K4me3 peptide binding; note: % is set by controls: 0 for no effect and ±100 for the full control effect; nearly all actives have a fitted effect of over 50% in size
# G9a inh: qHTS Assay for Inhibitors of Histone Lysine Methyltransferase G9a; Histone-lysine N-methyltransferase EHMT2 (Homo sapiens), Q96KQ7; G9a H3K9 monomethylation, AlphaScreen, 2 h; Potency, µM (titrated, usually from 102 µM), inactives show top-dose activity, negative = inhibition, actives largely listed as inhibitors; actives 8.8% (n = 350,000); AID 504332, 2011; note: % is set by controls: 0 for no effect and ±100 for the full control effect; nearly all actives have a fitted effect of over 75% in size
#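 G9a (20 nM) was preincubated 15 min with compound, then reacted 2 h at room temperature with 500 nM biotin-H3K9 peptide and 20 µM SAM. Monomethyl-H3K9 detected by AlphaScreen using anti-H3K9me1 antibody.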
# L3MBTL1 inh: qHTS Assay for the Inhibitors of L3MBTL1; Lethal(3)malignant brain tumor-like protein 1 (Homo sapiens), Q9Y468; AlphaScreen L3MBTL1–H3K9me1 peptide binding; Potency, µM (highest dose often 57.1 µM), for inactives: at the top dose activity, negative = inhibition, actives largely listed as inhibitors; actives 0.66% (n = 230,000); AID 485360, 2010; note: % is set by controls: 0 for no effect and ±100 for the full control effect; nearly all actives have a fitted effect of over 60% in size
#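 Displacement of a biotinylated histone H3(1-15) peptide monomethylated at Lys9 (75 nM) from L3MBTL1 (50 nM) was measured by AlphaScreen after a 30 min room-temperature compound incubation; cefsulodin titration served as intraplate control.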
# HP1b chromo inh: HTS for Inhibitors of HP1-beta Chromodomain Interactions with Methylated Histone Tails | AID 540317, 2011 | actives 0.56% (n = 390,000) | Potency, µM (top dose mostly 114 µM), for inactives: at the highest dose activity change, negative = inhibition, actives largely listed as inhibitors | Chromobox protein homolog 1 (Homo sapiens), P83916 | AlphaScreen HP1-beta / biotin-H3K9me3 peptide binding; note: nearly all actives have a fitted effect of over 70% in size
#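 AlphaScreen: HP1-beta (50 nM) preformed 30 min with biotin-H3(1-18)K9me3 peptide (50 nM) in PBS pH 7.4, 0.01% Tween-20. Compound added for 30 min at RT, then streptavidin donor/nickel chelate acceptor beads (10 ug/mL) for 30 min.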
# The depositor's hits bear a star; ? = inconclusive; / = no result given; [ ] = dose if it differs, or a comment. The list is not random: actives were taken first. Their share in the collection is about 11%. Calls come from the whole dose curve; as a rule, active = well fitted inhibition curve with a large enough effect; inconclusive = small, poorly fitted or top-dose-only effect; inactive = no such curve, though single readings can be large or run the other way. Potency is the fitted concentration of half-maximal effect.
SMILES,BAZ2B inh,JMJD2A Tudor inh,G9a inh,L3MBTL1 inh,HP1b chromo inh
CC1=C(C#N)C(=O)N(C2CCS(=O)(=O)C2)C(=O)/C1=C\c1ccco1 (stereo not given),7.1µM*,/,5µM*,/,/
O=C(Nc1ccc(N2CCOCC2)c(Cl)c1)c1ccc(Br)o1,0%,-12%,-50%[12.7 µM],-7%,11%
COc1ccc(OCc2nnc(SCC(=O)NC3CCCCC3)o2)cc1,3%,?,28%,/,9%
Cc1ccc2onc(CC(=O)Nc3ccc(C(C)C)cc3)c2c1,-21%,-14%,-2%[59 µM],/,21%
O=C(CSC(=S)N1CCOCC1)Nc1nc(=O)c2ccccc2s1,-2%,/,4µM*,2%,/
O=C(COC(=O)c1ccc2ncsc2c1)NC(=O)c1ccccc1,79µM*,25µM*,?,-6%,-9%
Cc1ccccc1NS(=O)(=O)c1ccc2[nH]c3c(c2c1)CCCCC3,-29%[57.1 µM],45µM*,?,/,-33%
CC(C)(C)C(=O)[C@@H]1[C@@H]2C(=O)N(C3CCCCC3)C(=O)[C@@H]2[C@H]2c3ccccc3C=CN12,-15%,?,10µM*,/,46%
S=c1[nH]nc(C2CCCCC2)n1/N=C/c1c(Cl)cccc1Cl,-29%,-10%,3.5µM*,/,17%
CCOC(=O)c1c(S(=O)(=O)N2CCC(C(=O)NCc3ccccc3Cl)CC2)c(C)n(C)c1C,-15%,-20%,10%[59 µM],/,24%
CC1CCC2(CC1)NC(=O)N(CC(=O)Nc1nc(-c3ccc(F)cc3)cs1)C2=O (stereo not given),-3%,5%,50µM*,/,12%
CCOc1ccc(NC(=O)N(CCCN2CCOCC2)Cc2cccnc2)cc1,-1%,-10%,0%[59 µM],/,61%
CS(=O)(=O)Nc1cccc(-c2ccc3ncnc(N4CCNCC4)c3c2)c1,/,/,9%[0.501 µM],/,/
COc1cc(C(=O)NC2(C(F)(F)F)C(=O)NC(C)=C2C#N)cc(OC)c1OC (stereo not given),0%,2%,10%[59 µM],/,14%
CCOc1ccc(CCNC(=O)CCn2c(=O)c3cccn3c3ccc(F)cc32)cc1OCC,-1%,-17%,-2%[59 µM],/,31%
CCCCC(=O)OCC(=O)[C@]1(O)Cc2c(O)c3c(c(O)c2[C@H](OC2CC(NC(=O)C(F)(F)F)C(O)C(C)O2)C1)C(=O)c1c(OC)cccc1C3=O (stereo not given in full),/,/,8.9µM*,/,/
COc1ccc(N=Nc2cc(C)ccc2O)cc1,8.9µM*,25µM*,?,?,14µM*
CCOc1ccccc1C(=O)N(Cc1ccco1)Cc1ccccc1F,-12%,-32%,-21%[59 µM],/,19%
CCOc1ccc2c(c1)-c1c(ssc1=S)C(C)(C)N2C,10µM*,11µM*,4µM*,/,2µM*
O=c1c2ccccc2sn1-c1cc(S(=O)(=O)N2CCOCC2)ccc1N1CCCC1,14µM*,22µM*,?,/,-41%
CCc1cc(C(=O)c2ccc(C)cc2)c(NC(=O)CCl)s1,-11%,-29%,?,35µM*,19%
CCc1ccc(S(=O)(=O)N2CCN(c3ccc(Cl)c(Cl)c3)CC2)cc1,-1%,15%,4%[59 µM],/,53%
Cc1ccc(-c2nc(S(=O)(=O)c3ccc(Cl)cc3)c(N3CCCCC3)o2)cc1,?,-34%,2.8µM*,/,?
COc1cccc2sc(NN)nc12,/,?,32µM*,/,?
Cc1ccc(C)c(-n2nnnc2SCC(=O)c2ccc3c(c2)NC(=O)CO3)c1,?,-15%[57.1 µM],50µM*,1%,39%
SMILES,BAZ2B inh,JMJD2A Tudor inh,G9a inh,L3MBTL1 inh,HP1b chromo inh
CCOc1cc(CNc2ccc(O)cc2)ccc1OCc1ccc(Cl)cc1,-33%,-36%,?,/,?
Cc1ccc(N=Cc2sc(O)c3ccccc23)c(C)c1,14%,-6%,8.9µM*,-3%,-4%
O=c1[nH][nH]c2c(N=Cc3ccccc3O)ccc(F)c12,10µM*,?,8.9µM*,3.5µM*,11µM*
COc1ccc(NC(=O)CSc2ncccc2C(=O)O)cc1OC,56µM*,-10%,?,/,21%
O=C(O)c1cc(-c2ccccc2)n(-c2ccc(Cl)cc2Cl)n1,-1%,-6%,11%,/,26%
N#Cc1ccc(CSc2nc3c(c(=O)[nH]2)CCCC3)cc1,3%,4%,?,/,33%
CC(=O)n1cc(N(C(=O)CCl)c2ccc([N+](=O)[O-])cc2)c2ccccc21,-33%,-30%,50µM*,-8%,2%
COc1ccccc1NS(=O)(=O)c1ccc2c(c1)CCC(=O)N2,/,7%,/,/,/
CCC1CN(C(=O)N2CCC(C(=O)Nc3ccccc3F)CC2)c2ccccc2O1 (stereo not given),-17%,-8%,55%,/,22%
COC(=O)c1ccccc1-n1c(CCC(=O)O)ccc1-c1ccc(F)cc1,-12%,-14%,?,/,19%
CCOc1ccc2nc(N3CCN(C(=O)c4ccc5c(c4)CCCC5)CC3)sc2c1,-14%,-17%,12%[59 µM],/,-10%
Cc1ccc(C(=O)CSc2nc(C)cc(=O)[nH]2)cc1,-3%,-14%,50µM*,7%,61%
COc1ccc(/C=C2/SC(=O)N(CC(O)Cn3c4ccccc4c4ccccc43)C2=O)cc1 (stereo not given),-36%,79µM*,25%[59 µM],-8%,-3%
O=C(Nc1nnc(Cc2ccc(Cl)cc2)s1)C1CCCO1 (stereo not given),-22%,1%,28µM*,-2%,-12%
CCOc1ccc2nc(SC3CC(=O)N(c4cccc(OC)c4)C3=O)sc2c1 (stereo not given),3%,-28%,10µM*,5%,39%
O=C(Cn1cnc([N+](=O)[O-])n1)c1ccc(O)c(O)c1,79µM*,?,8.9µM*,/,18%
Cc1nn(-c2ccccc2)c2[nH]c(=O)c(CNc3ccc(N4CCOCC4)cc3)cc12,45µM*,?,32µM*,-20%,?
CCOC(=O)N1CCN(C(=O)C2CCN(Cc3cccc(OCc4ccccc4)c3)CC2)CC1,?,2.2µM*,14µM*,-3%,?
Cc1cc(C)c(S(=O)(=O)NCCc2cc3ccc(C)cc3[nH]c2=O)c(C)c1,-2%,-13%,-2%[59 µM],/,20%
CC(C)Oc1ccccc1/C=N/Nc1ccccc1[N+](=O)[O-],5.6µM*,14µM*,3.5µM*,11µM*,?
COCCN(C(=O)CC1C(=O)NCCN1Cc1ccc(-c2ccccc2)cc1)C(C)C (stereo not given),-17%,-19%,50µM*,-10%,25%
